# Source: PubChem BioAssay (NCI)
# About 79,000 compounds went through this panel and 15% of them were active in at least one assay; those are over-represented in the sample as a whole. A number with no mark means an inactive call. Active and inactive are the calls of the source. Cut-off read from the data, not from the text of the source: active = growth inhibition above about 70%; inactive = the rest.
# Legend:
# [1] = NCI Yeast Anticancer Drug Screen. Data for the wt1 strain (AID 149);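 note: 0% = growth of vehicle-treated wt1 cultures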; conditions: S. cerevisiae wt1 strain (SPY 50644) growth inhibition, hits give high values
# Procedure, shortened: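 Measured: growth of wt1 yeast under compound versus vehicle treatment, reported as inhibition.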
# [2] = NCI Yeast Anticancer Drug Screen. Data for the rad50EPP+ strain (AID 151);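 note: 0% = growth of vehicle-treated control cultures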; conditions: S. cerevisiae rad50 mutant strain, hits give high values
# Procedure, shortened: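 Growth inhibition read against vehicle controls in rad50EPP+ yeast, a strain altered in DNA damage repair, after compound exposure.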
# [3] = NCI Yeast Anticancer Drug Screen. Data for the mgt1 strain (AID 153); conditions: S. cerevisiae mgt1 mutant growth inhibition, hits give high values
# Procedure, shortened: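 mgt1 yeast grown with test compound; read-out is growth inhibition versus vehicle-treated cultures.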
# [4] = NCI Yeast Anticancer Drug Screen. Data for the rad50 strain (AID 155);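 note: 0% = growth of vehicle-only cultures of the same strain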; conditions: S. cerevisiae rad50 strain growth inhibition, hits give high values
# Procedure, shortened: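 Growth of the mutant yeast was measured after compound exposure and referenced to vehicle-treated cultures.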
# [5] = NCI Yeast Anticancer Drug Screen. Data for the mec2-1 strain (AID 157); conditions: S. cerevisiae mec2-1 strain, hits give high values
# Procedure, shortened: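 Yeast mec2-1 mutant treated with compound. Readout: growth inhibition vs vehicle controls.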
# [6] = NCI Yeast Anticancer Drug Screen. Data for the rad14 strain (AID 159);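 note: 0% = growth of vehicle-treated control cultures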; conditions: S. cerevisiae rad14 strain growth inhibition, hits give high values
# Procedure, shortened: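 Here, inhibition of yeast growth was measured after compound exposure, using a strain with a genetic defect in DNA damage repair and vehicle-treated cultures as the reference.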
# [7] = NCI Yeast Anticancer Drug Screen. Data for the sgs1 mgt1 strain (AID 161);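 note: 0% = growth of cultures given vehicle only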; conditions: S. cerevisiae sgs1 mgt1 strain, hits give high values
# Procedure, shortened: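 Mutant yeast exposed to compound; growth scored against vehicle-only wells.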
# [8] = NCI Yeast Anticancer Drug Screen. Data for the CLN2oe strain (AID 163);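 note: 0% = growth of vehicle-only control cultures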; conditions: S. cerevisiae CLN2oe strain, hits give high values
# Procedure, shortened: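 Read-out: yeast growth inhibition, expressed relative to vehicle-only controls. The strain bears an engineered cell-cycle alteration.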
# [9] = NCI Yeast Anticancer Drug Screen. Data for the cln2 rad14 strain (AID 165);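 note: 0% = growth equal to vehicle treated cultures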; conditions: S. cerevisiae cln2 rad14 strain, hits give high values
# Procedure, shortened: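 cln2 rad14 yeast strain; compound exposure; growth inhibition read vs vehicle controls.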
# [10] = NCI Yeast Anticancer Drug Screen. Data for the bub3 strain (AID 167); conditions: S. cerevisiae bub3 mutant strain, hits give high values
# Procedure, shortened: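 Whole-cell yeast assay. The mutant strain was incubated with compounds, and growth inhibition was determined by comparison with vehicle-treated cells.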
# [11] = NCI Yeast Anticancer Drug Screen. Data for the wt2 strain (AID 169);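 note: 0% = growth of vehicle-treated yeast cultures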; conditions: S. cerevisiae wt2 strain growth inhibition, hits give high values
# Procedure, shortened: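 Read-out: growth inhibition versus vehicle-treated control cultures after compound exposure of the yeast strain.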
# [12] = NCI Yeast Anticancer Drug Screen. Data for the mlh1 strain (AID 171);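 note: 0% = growth of vehicle-treated control cultures of the same strain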; conditions: S. cerevisiae mlh1 strain growth inhibition, hits give high values
# Procedure, shortened: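 Read-out: growth inhibition versus vehicle controls. Strain: engineered yeast with a defined DNA repair or cell cycle defect, compound-treated.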
# [13] = NCI Yeast Anticancer Drug Screen. Data for the sgs1 strain (AID 173);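 note: 0% = growth of vehicle-only control cultures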; conditions: S. cerevisiae sgs1 mutant, hits give high values
# Procedure, shortened: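 Read-out: yeast growth inhibition relative to vehicle controls, following compound exposure of a strain with a defined DNA repair/cell cycle alteration.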
# [14] = NCI Yeast Anticancer Drug Screen. Data for the mlh1 rad18 strain (AID 175); conditions: S. cerevisiae mlh1 rad18 strain growth inhibition, hits give high values
# Procedure, shortened: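 Yeast w/ defined DNA-repair lesions; compound exposure; growth vs vehicle controls → % inhibition.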
# [15] = NCI Yeast Anticancer Drug Screen. Data for the rad18 strain (AID 177); conditions: S. cerevisiae rad18 mutant growth inhibition, hits give high values
# Procedure, shortened: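 Readout: growth inhibition vs vehicle controls. Cells: genetically altered yeast strain, DNA repair defect.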
# [16] = at 5.0 µM (retest, dose inferred, filed as 0.5)
# [17] = at 50.0 µM (retest, dose inferred, filed as 5.0)
smiles,measurement,setting,value
CN(C)CCNC(=O)c1cccc2nc3c(ccc4ccccc43)nc12,growth inhibition,[1]; at 1.2 µM,-3%
same,growth inhibition,[1]; at 3.7 µM,-2%
same,growth inhibition,[1]; at 11.0 µM,2%
same,growth inhibition,[1]; at 33.0 µM,17%
same,growth inhibition,[1]; at 100.0 µM,85% (active)
same,growth inhibition,[2]; at 1.2 µM,-3%
same,growth inhibition,[2]; at 3.7 µM,1%
same,growth inhibition,[2]; at 11.0 µM,15%
same,growth inhibition,[2]; at 33.0 µM,75% (active)
same,growth inhibition,[2]; at 100.0 µM,96% (active)
same,growth inhibition,[3]; at 1.2 µM,-1%
same,growth inhibition,[3]; at 3.7 µM,-1%
same,growth inhibition,[3]; at 11.0 µM,1%
same,growth inhibition,[3]; at 33.0 µM,31%
same,growth inhibition,[3]; at 100.0 µM,99% (active)
same,growth inhibition,[4]; at 1.2 µM,3%
same,growth inhibition,[4]; at 3.7 µM,26%
same,growth inhibition,[4]; [16],13%
same,growth inhibition,[4]; at 11.0 µM,67%
same,growth inhibition,[4]; at 33.0 µM,91% (active)
same,growth inhibition,[4]; [17],94% (active)
same,growth inhibition,[4]; at 50.0 µM,90% (active)
same,growth inhibition,[4]; at 100.0 µM,98% (active)
same,growth inhibition,[5]; at 1.2 µM,-1%
same,growth inhibition,[5]; at 3.7 µM,2%
same,growth inhibition,[5]; [16],5%
same,growth inhibition,[5]; at 11.0 µM,10%
same,growth inhibition,[5]; at 33.0 µM,25%
same,growth inhibition,[5]; [17],23%
same,growth inhibition,[5]; at 50.0 µM,73.8% (active)
same,growth inhibition,[5]; at 100.0 µM,94% (active)
same,growth inhibition,[6]; at 1.2 µM,-2%
same,growth inhibition,[6]; at 3.7 µM,2%
same,growth inhibition,[6]; at 11.0 µM,14%
same,growth inhibition,[6]; at 33.0 µM,50%
same,growth inhibition,[6]; at 100.0 µM,99% (active)
same,growth inhibition,[7]; [16],3%
same,growth inhibition,[7]; [17],37%
same,growth inhibition,[7]; at 50.0 µM,40.2%
same,growth inhibition,[8]; at 1.2 µM,-5%
same,growth inhibition,[8]; at 3.7 µM,-1%
same,growth inhibition,[8]; at 11.0 µM,-2%
same,growth inhibition,[8]; at 33.0 µM,18%
same,growth inhibition,[8]; at 100.0 µM,72% (active)
same,growth inhibition,[9]; [16],4%
same,growth inhibition,[9]; [17],57%
same,growth inhibition,[9]; at 50.0 µM,26.9%
same,growth inhibition,[10]; at 1.2 µM,1%
same,growth inhibition,[10]; at 3.7 µM,3%
same,growth inhibition,[10]; [16],-40%
same,growth inhibition,[10]; at 11.0 µM,5%
same,growth inhibition,[10]; at 33.0 µM,24%
same,growth inhibition,[10]; [17],43%
same,growth inhibition,[10]; at 50.0 µM,24.1%
same,growth inhibition,[10]; at 100.0 µM,97% (active)
same,growth inhibition,[11]; at 1.2 µM,-2%
same,growth inhibition,[11]; at 3.7 µM,6%
same,growth inhibition,[11]; at 11.0 µM,-2%
same,growth inhibition,[11]; at 33.0 µM,13%
same,growth inhibition,[11]; at 100.0 µM,92% (active)
same,growth inhibition,[12]; at 1.2 µM,-1%
same,growth inhibition,[12]; at 3.7 µM,0%
same,growth inhibition,[12]; at 11.0 µM,3%
same,growth inhibition,[12]; at 33.0 µM,28%
same,growth inhibition,[12]; at 100.0 µM,98% (active)
same,growth inhibition,[13]; at 1.2 µM,-4%
same,growth inhibition,[13]; at 3.7 µM,-4%
same,growth inhibition,[13]; at 11.0 µM,1%
same,growth inhibition,[13]; at 33.0 µM,30%
same,growth inhibition,[13]; at 100.0 µM,98% (active)
same,growth inhibition,[14]; [16],7%
same,growth inhibition,[14]; [17],92% (active)
same,growth inhibition,[14]; at 50.0 µM,90.2% (active)
same,growth inhibition,[15]; at 1.2 µM,-2%
same,growth inhibition,[15]; at 3.7 µM,2%
same,growth inhibition,[15]; at 11.0 µM,11%
same,growth inhibition,[15]; at 33.0 µM,61%
same,growth inhibition,[15]; at 100.0 µM,99% (active)
CC1C=CN(N(C)C)C2=C1C(=O)c1cnccc1C2=O (stereo unspecified),growth inhibition,[1]; at 1.2 µM,-1%
same,growth inhibition,[1]; at 3.7 µM,7%
same,growth inhibition,[1]; at 11.0 µM,47%
same,growth inhibition,[1]; at 33.0 µM,83% (active)
same,growth inhibition,[1]; at 100.0 µM,96% (active)
same,growth inhibition,[2]; at 1.2 µM,-4%
same,growth inhibition,[2]; at 3.7 µM,53%
same,growth inhibition,[2]; at 11.0 µM,82% (active)
same,growth inhibition,[2]; at 33.0 µM,91% (active)
same,growth inhibition,[2]; at 100.0 µM,93% (active)
same,growth inhibition,[3]; at 1.2 µM,-31%
same,growth inhibition,[3]; at 3.7 µM,9%
same,growth inhibition,[3]; at 11.0 µM,51%
same,growth inhibition,[3]; at 33.0 µM,87% (active)
same,growth inhibition,[3]; at 100.0 µM,96% (active)
same,growth inhibition,[4]; at 1.2 µM,31%
same,growth inhibition,[4]; at 3.7 µM,68%
same,growth inhibition,[4]; [16],81% (active)
same,growth inhibition,[4]; at 11.0 µM,86% (active)
same,growth inhibition,[4]; at 33.0 µM,93% (active)
same,growth inhibition,[4]; [17],93% (active)
same,growth inhibition,[4]; at 50.0 µM,85% (active)
same,growth inhibition,[4]; at 100.0 µM,96% (active)
same,growth inhibition,[5]; at 1.2 µM,-36%
same,growth inhibition,[5]; at 3.7 µM,-23%
same,growth inhibition,[5]; [16],30%
same,growth inhibition,[5]; at 11.0 µM,49%
same,growth inhibition,[5]; at 33.0 µM,86% (active)
same,growth inhibition,[5]; [17],95% (active)
same,growth inhibition,[5]; at 50.0 µM,92.2% (active)
same,growth inhibition,[5]; at 100.0 µM,96% (active)
same,growth inhibition,[6]; at 1.2 µM,-70%
same,growth inhibition,[6]; at 3.7 µM,-31%
same,growth inhibition,[6]; at 11.0 µM,46%
same,growth inhibition,[6]; at 33.0 µM,89% (active)
same,growth inhibition,[6]; at 100.0 µM,95% (active)
same,growth inhibition,[7]; [16],48%
same,growth inhibition,[7]; [17],86% (active)
same,growth inhibition,[7]; at 50.0 µM,89.7% (active)
same,growth inhibition,[8]; at 1.2 µM,-11%
same,growth inhibition,[8]; at 3.7 µM,10%
same,growth inhibition,[8]; at 11.0 µM,49%
same,growth inhibition,[8]; at 33.0 µM,90% (active)
same,growth inhibition,[8]; at 100.0 µM,93% (active)
same,growth inhibition,[9]; [16],25%
same,growth inhibition,[9]; [17],-18%
same,growth inhibition,[9]; at 50.0 µM,87.8% (active)
same,growth inhibition,[10]; at 1.2 µM,-38%
same,growth inhibition,[10]; at 3.7 µM,-8%
same,growth inhibition,[10]; [16],12%
same,growth inhibition,[10]; at 11.0 µM,46%
same,growth inhibition,[10]; at 33.0 µM,89% (active)
same,growth inhibition,[10]; [17],6%
same,growth inhibition,[10]; at 50.0 µM,85.2% (active)
same,growth inhibition,[10]; at 100.0 µM,97% (active)
same,growth inhibition,[11]; at 1.2 µM,5%
same,growth inhibition,[11]; at 3.7 µM,6%
same,growth inhibition,[11]; at 11.0 µM,43%
same,growth inhibition,[11]; at 33.0 µM,90% (active)
same,growth inhibition,[11]; at 100.0 µM,96% (active)
same,growth inhibition,[12]; at 1.2 µM,-48%
same,growth inhibition,[12]; at 3.7 µM,-23%
same,growth inhibition,[12]; at 11.0 µM,40%
same,growth inhibition,[12]; at 33.0 µM,89% (active)
same,growth inhibition,[12]; at 100.0 µM,97% (active)
same,growth inhibition,[13]; at 1.2 µM,41%
same,growth inhibition,[13]; at 3.7 µM,46%
same,growth inhibition,[13]; at 11.0 µM,65%
same,growth inhibition,[13]; at 33.0 µM,93% (active)
same,growth inhibition,[13]; at 100.0 µM,96% (active)
same,growth inhibition,[14]; [16],83% (active)
same,growth inhibition,[14]; [17],95% (active)
same,growth inhibition,[14]; at 50.0 µM,89.8% (active)
same,growth inhibition,[15]; at 1.2 µM,66%
same,growth inhibition,[15]; at 3.7 µM,87% (active)
same,growth inhibition,[15]; at 11.0 µM,90% (active)
same,growth inhibition,[15]; at 33.0 µM,96% (active)
same,growth inhibition,[15]; at 100.0 µM,96% (active)
